Assay outcomes deposited in PubChem by National Center for Advancing Translational Sciences (NCATS).
ELG1 repair inh: blocks ELG1-dependent DNA repair in HEK293T cells; Potency, µM (highest dose often 46.1 µM), for inactives: at the highest dose activity change, negative = inhibition, usual class: inhibitors; HEK293T ELG1-luciferase reporter, luminescence, 16 h; DNA damage induced by 5-fluorouridine; 2.3% of 330,000 active; AID 504467; note: % is set by controls: 0 for no effect and ±100 for the full control effect; nearly all actives have a fitted effect of over 55% in size
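Quantitative HTS, concentration-response format. 2,000 cells/well co-treated with 5-fluorouridine and compound, 16 hr in 5% CO2 at 37 °C; ONE-Glo luminescence read after 30 min.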
SMN2 splice enh: increases expression of the SMN2 splice variant; HEK293 SMN2-luciferase splicing reporter, luminescence, 30-36 h; Potency, µM (titrated, usually from 46.1 µM), for the others: top-dose activity change, positive = activation, actives largely listed as activators; 2.8% of 210,000 active; AID 1458; note: % of control where 0% means no effect; nearly all actives have a fitted effect of over 55% in size
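HEK293 cells carry an SMN2 […]–luciferase reporter in which exon 7 inclusion puts luciferase in frame. Cells were plated 10-12 h before compound addition, then incubated 30-36 h at 37C. ONE-Glo luminescence was read; sodium butyrate at 4.5 mM final served as control.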
NPC1 promoter act: activators of NPC1 promoter; Huh7 NPC1 promoter luciferase reporter, 24 h; Potency, µM (titrated, usually from 9.22 µM), inactives show top-dose activation, usual class: activators; 2.4% of 320,000 active; AID 485313; note: % of control where 0% means no effect; nearly all actives have a fitted effect of over 60% in size
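Luciferase expression driven by the NPC1 promoter was measured in stably transfected Huh7 cells after a 24 h compound incubation, using a luciferase reagent and a luminescence read.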
ELG1 genotox: induces genotoxicity in HEK293T cells with luciferase-tagged ELG1. Potency, µM (series often up to 46 µM), for the others: at the top dose activity change, positive = activation, usual class: activators. HEK293T ELG1-luciferase reporter, luminescence, 16 h. 1.3% of 330,000 active. AID 504466; note: % of control where 0% means no effect; nearly all actives have a fitted effect of over 60% in size
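ELG1-luciferase HEK293T cells, 2,000/well; compound pinned in; 16 hr, 37 °C, 5% CO2; ONE-Glo, 30 min RT; luminescence on CCD imager.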
FLuc counter: firefly luciferase modulation, counter-screen for miR-21 project; P08659; purified FLuc, Km substrates, luminescence inhibition; 6.9% of 360,000 active; Potency, µM (titrated, usually from 57.5 µM), for inactives: top-dose activity change, negative = inhibition, usual class: inhibitors;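 note: plate controls were vehicle for no effect and reference inhibitor for full effect; nearly all actives have a fitted effect of over 55% in size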
Target sequence (P08659 whole entry, looked up): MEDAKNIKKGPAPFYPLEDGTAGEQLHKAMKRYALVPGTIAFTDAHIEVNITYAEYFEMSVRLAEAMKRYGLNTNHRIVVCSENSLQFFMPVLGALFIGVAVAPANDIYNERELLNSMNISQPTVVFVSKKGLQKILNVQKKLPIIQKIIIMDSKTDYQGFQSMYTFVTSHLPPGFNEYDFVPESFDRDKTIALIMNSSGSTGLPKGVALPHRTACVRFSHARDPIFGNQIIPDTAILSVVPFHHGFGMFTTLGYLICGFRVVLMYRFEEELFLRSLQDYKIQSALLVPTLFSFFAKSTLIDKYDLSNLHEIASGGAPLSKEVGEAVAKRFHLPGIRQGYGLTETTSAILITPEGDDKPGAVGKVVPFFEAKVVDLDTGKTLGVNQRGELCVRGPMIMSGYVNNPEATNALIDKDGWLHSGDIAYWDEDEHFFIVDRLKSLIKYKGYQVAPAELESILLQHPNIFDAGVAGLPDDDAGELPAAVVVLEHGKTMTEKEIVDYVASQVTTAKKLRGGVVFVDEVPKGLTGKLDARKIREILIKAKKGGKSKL
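Biochemical qHTS of compounds, final roughly 60 µM downward over six points, against 10 nM purified firefly luciferase using Km concentrations of substrates (10 uM D-luciferin, 10 uM ATP) in Tris acetate pH 7.5 buffer; luminescence output.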
Rab9 promoter act: Rab9 promoter activation; Potency, µM (series often up to 9.22 µM), inactives show at the top dose activation, negative = inhibition, usual class: activators; 2.8% of 320,000 active; Huh7 Rab9 promoter-luciferase reporter, luminescence, 24 h; note: % of control where 0% means no effect; nearly all actives have a fitted effect of over 60% in size
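Luminescence read-out: Huh7 cells stably expressing Rab9-luciferase, treated 24 h with compound at 37 °C, then lysed with luciferase reagent for 10 min at ambient before reading.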
* marks the source's active call; other numbers are inactive results; ? = inconclusive; · = no result shown. A selection: hits, their analogues and other compounds. The true share with any hit is near 9.2%. Calls come from the whole dose curve; as a rule, active = well fitted curve in the direction sought with a large enough effect; inconclusive = small, poorly fitted or top-dose-only effect, or another doubt; inactive = no such curve, though single readings can be large; an effect the other way counts as inactive or inconclusive. Potency is the fitted concentration of half-maximal effect.

SMILES | ELG1 repair inh | SMN2 splice enh | NPC1 promoter act | ELG1 genotox | FLuc counter | Rab9 promoter act
CN(N=Nc1ccc([N+](=O)[O-])cc1)c1ccccc1 | ? | 20µM* | 3.98µM* | ? | 5.36µM* | ?
Cc1ccc(Nc2nc(N)nc(CSc3ncccn3)n2)cc1 | ? | 12.6µM* | 2.24µM* | ? | 12µM* | 2µM*
O=C(Nc1nc2cc3c(cc2s1)OCO3)c1ccc(N2C(=O)CCC2=O)cc1 | 0.0% | · | 1.5% | -1.6% | -9.9% | 9.0%
Oc1ccc(-c2csc(Nc3ncccn3)n2)cc1O | ? | ? | 22.4% | ? | 8.49µM* | -1.9%
Cc1cc(C)n(CCc2nc(-c3cc4ccccc4o3)cs2)n1 | ? | -35.8% | 20.5% | 9.8% | 16.9µM* | 20.9%
CC(C)Cn1c(/C=C/c2ccc(F)cc2)nc2ccccc21 | · | 17.8µM* | · | · | 2.39µM* | ·
c1ccc2sc(SCc3ccc(-c4nnco4)cc3)nc2c1 | ? | 12.6µM* | 1.41µM* | ? | 4.78µM* | 3.16µM*
COc1ccc2oc(C(=O)c3ccccc3)c(N)c2c1 | ? | 11.2µM* | 2µM* | ? | 3.01µM* | 2µM*
O=C1CC(c2cccc([N+](=O)[O-])c2)c2cc3c(cc2N1)CCC3 (configuration not stated) | 16.4µM* | -68.5% | -9.5% | -5.8% | -0.4% | 2.6%
COc1cccc(C(=O)N/N=C/C(Br)=C/c2ccccc2)c1 | 5.1% | 22.7% | 1.2% | 17.7% | 10.7µM* | 13.3%
CSCC(=O)N1CCCC(CNC(=O)c2ccccc2Cl)C1 (configuration not stated) | -2.2% | · | -1.5% | -0.1% | -4.2% | -10.4%
COc1ccc(C(=O)CSc2nnn(-c3cccc(NC(C)=O)c3)n2)cc1 | ? | · | ? | 5.2% | 16.9µM* | ?
O=[N+]([O-])c1ccc2ccn(C3OCC(O)C(O)C3O)c2c1 (configuration not stated) | 7.4% | 17.7% | -4.2% | -0.7% | ? | -2.6%
O=C(COC(=O)c1c2c(nc3ccccc13)CCCC2)Nc1ccc2c(c1)OCO2 | ? | -52.2% | 1.4% | -10.6% | ? | -3.1%
Cc1ccc(/C=C/C(=O)NCCc2ccccc2)o1 | ? | · | ? | ? | 16.9µM* | ?
COc1ccc(-n2nc(C(=O)NCC(=O)NCC3COc4ccccc4O3)c3ccccc3c2=O)cc1OC (configuration not stated) | 9.2µM* | -10.7% | -6.3% | -14.2% | -6.0% | 1.2%
CC(C)C[C@@H](CSc1ccc(Br)cc1)N1CCN(C)CCC1=O | ? | · | 3.55µM* | ? | 19µM* | ?
O=C1CN(C(=O)CNCc2ccc(Cl)cc2)c2ccccc2N1 | -10.0% | · | -3.1% | -1.8% | 6.9% | 2.0%
Cc1nn(-c2ccccc2)c(N)c1N=Nc1ccc(Cl)cc1 | ? | 22.4µM* | 2.51µM* | ? | 8.49µM* | 2µM*
Cc1ccc(/C=N/NC(=O)c2ccc(Br)o2)s1 | ? | 15.8µM* | ? | ? | ? | ?
CCn1cc(C(=O)NCCc2ccc(OC)c(OC)c2)c(=O)c2cc(S(=O)(=O)N3CCC(C)CC3)ccc21 | · | 4.1% | · | · | 3.5% | ·
Cc1ccc(OCC(=O)Nc2ccc3c(c2)CCC3)c([N+](=O)[O-])n1 | ? | 17.0% | 23.6% | ? | 26.9µM* | 23.0%
CC(=O)Nc1ccc(SC[C@H](CC(C)C)N2CCN(CC(C)C)CCC2=O)cc1 | 0.8% | · | -2.2% | 0.9% | -1.3% | -3.7%
CCCN(C(=O)c1cc2c(s1)-c1ccccc1OC2)c1ccc(C(C)C)cc1 | · | -5.7% | · | · | -9.0% | ·
CCCCOc1ccc(CNC(=O)c2cnc3sc(N4CCOCC4)nn3c2=O)cc1 | · | · | · | · | 0.3% | ·
SMILES | ELG1 repair inh | SMN2 splice enh | NPC1 promoter act | ELG1 genotox | FLuc counter | Rab9 promoter act
Cc1ccc(-c2ccc(/C=N/NC(=O)c3ccccc3O)o2)cc1 | ? | · | 9.7% | -8.1% | ? | 13.4%
O=C(O)c1cccc(N2C(=O)c3cc4cccc(Br)c4cc3C2=O)c1 | 2.0% | · | -6.4% | -0.7% | -7.4% | -9.4%
COCCn1c(=NC(=O)c2cc(-c3cccs3)nc3ccccc23)sc2cc(S(N)(=O)=O)ccc21 | 6.51µM* | -18.7% | -9.8% | -12.9% | 0.6% | -6.8%
O=C(Cn1cnc2ccccc2c1=O)NNC(=O)c1ccccc1 | 23.2% | · | -0.8% | 0.8% | -1.9% | -4.2%
COc1cccc2c1cc1c(=O)n(CC(=O)NCCCN3CCN(C)CC3)nc(C)n12 | 14.9% | 5.6% | -2.9% | 1.3% | -0.9% | 2.4%
CCOc1ccc2nc(N3CCCC(C(=O)Nc4cccc(Cl)c4C)C3)sc2c1 (configuration not stated) | · | 7.94µM* | · | · | 3.38µM* | ·
COC(=O)Cc1ccc(NC(=O)c2ccccc2Br)cc1 | ? | 4.8% | 12.1% | 10.3% | 16.9µM* | 1.9%
O=C(Nc1cc(S(=O)(=O)N2CCCCC2)ccc1Cl)c1ccccc1NS(=O)(=O)c1ccc(F)cc1 | 4.11µM* | -62.1% | -19.3% | -3.8% | -6.7% | -23.8%
Cc1ccc(NC(=O)c2ccc(OCc3c(C)noc3C)cc2)nc1 | -16.9% | · | 3.0% | 0.1% | -6.1% | 2.2%
O=C(Nc1ccccc1)c1cccc(S(=O)(=O)NC2CCCC2)c1 | -20.5% | · | -6.3% | -6.9% | 1.6% | -8.4%
Cc1ccc(C(=O)Nc2ccc(C(=O)/C=C/c3cccs3)cc2)cc1 | ? | -8.2% | ? | -3.1% | 12µM* | ?
O=C1/C(=C/c2ccccc2)CSc2sccc21 | ? | 5.2% | 15.0% | ? | ? | 20.5%
COC(=O)C(C)Sc1ncnc2c1nnn2-c1ccc(F)cc1 (configuration not stated) | ? | -2.2% | ? | ? | 8.49µM* | 29.4%
Cc1ccc(-n2c(SCn3nnc4ccccc4c3=O)nnc2-c2cccnc2)c(C)c1 | -20.7% | -1.4% | 8.3% | -5.8% | 1.4% | -2.3%
CC(=O)COc1cccc2ccc(/C=C/c3ccc(Br)s3)nc12 | 4.3% | · | ? | -5.4% | 19µM* | ?
CCOC(=O)c1c(NC(=O)CCN2CCOCC2)sc(C)c1-c1ccccc1 | 20.6µM* | · | -0.9% | -11.2% | 2.1% | -7.8%
CCOC(=O)c1nnc2c(-c3ccc(Cl)cc3)c(C)nn2c1N | · | 0.2% | · | · | -0.3% | ·
Oc1ccccc1CNCCCN1CCOCC1 | -0.7% | · | -4.6% | -0.9% | 0.3% | 0.5%
CC(=O)Nc1ccccc1C(=O)C(=O)Nc1cccc(Br)c1 | ? | 29.4% | ? | 5.6% | -3.7% | 2.51µM*
COc1ccc(NC(=O)C2=C(C)Nc3nc(CCCO)nn3C2c2ccc(O)cc2)cc1 (configuration not stated) | · | · | · | · | -4.3% | ·
O=C(c1ccccc1-c1nc(-c2ccccc2)no1)N1CCCC1 | ? | ? | -0.6% | 12.4% | 26.9µM* | -2.4%
Cc1csc2nc(COc3ccc(NC(=O)c4ccccc4F)cc3)cc(=O)n12 | · | -4.8% | · | · | -2.4% | ·
